HT1080 IDH1KD tx: qHTS for induction of synthetic lethality in tumor cells producing 2HG: qHTS for the HT-1080-IDH1KD cell line; Potency, µM (highest dose often 46.1 µM), inactives show top-dose activity, negative = toxicity, hits mostly cytotoxic; HT-1080 IDH1 knockdown viability, ATP luminescence, 48 h; AID 686971, 2013; 360,000 tested, 2% active;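 note: 0% = DMSO wells and -100% = cell-free medium wells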
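In this qHTS, HT-1080 cells depleted of IDH1 are exposed for 48 h at 37 °C to compound titrations. Toxicity is scored from CellTiter-Glo luminescence, with DMSO as full viability and medium alone as none.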
KB-3-1 tox: qHTS assay for MDR1-selective chemotherapeutics: Primary screen using the parental adenocarcinoma cell KB-3-1; Potency, µM (series often up to 46.1 µM), actives largely listed as cytotoxic; 400,000 tested, 1.4% active; AID 1347075, 2019; KB-3-1 viability, CellTiter-Glo ATP luminescence, 72 h; note: nearly all actives have a fitted effect of over 60% in size
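Cytotoxicity in the drug-sensitive parental line KB-3-1 was scored as loss of CellTiter-Glo luminescence following 72 h incubation with compound. Values come from curve fitting of normalized concentration-response data.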
HT1080-NT tox: qHTS for induction of synthetic lethality in tumor cells producing 2HG: qHTS for the HT-1080-NT fibrosarcoma cell line; HT-1080-NT fibrosarcoma viability, CellTiter-Glo ATP luminescence, 48 h; Potency, µM (highest dose often 46.1 µM), for inactives: at the highest dose activity, negative = less viability, most hits filed as cytotoxic; 360,000 tested, 1.6% active; AID 686970, 2013;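 note: NT is the 2HG producing partner of a matched IDH1 knockdown line; 0% = DMSO-treated cells and -100% = media-only wells without cells; nearly all actives have a fitted effect of over 55% in size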
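Viability by CellTiter-Glo luminescence after 48 h compound exposure at 37C of HT-1080-NT cells (750/well, RPMI, 5% FBS). % activity scaled between DMSO wells and medium-only wells, then curve-fitted and categorized by curve class.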
DT40 TDP1 CPT: qHTS for Inhibitors of human tyrosyl-DNA phosphodiesterase 1 (TDP1): qHTS in cells in presence of CPT. chicken DT40 Tdp1-/-;hTDP1 cells + 20 nM CPT, ATP luminescence, 48 h. Potency, µM (doses to about 46.2 µM), without a hit: top-dose activity change, negative = growth inhibition, usual class: inhibitors. 420,000 tested, 12% active; note: nearly all actives have a fitted effect of over 55% in size
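Chicken DT40 Tdp1-/- cells complemented with human TDP1, 400 cells/well, exposed to compounds plus 20 nM camptothecin for at least 48 h at 37 C; viability read as ATP content by CellTiter-Glo luminescence.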
KB-V1 MDR tox: qHTS assay for MDR1-selective chemotherapeutics: Primary screen using the drug-selected MDR subline cells KB-V1; 400,000 tested, 3.4% active; Potency, µM (top dose mostly 46.1 µM), actives largely listed as cytotoxic; KB-V1 MDR cells viability, CellTiter-Glo, 72 h; note: nearly all actives have a fitted effect of over 60% in size
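Cytotoxicity toward P-gp-expressing KB-V1 cells was determined as loss of CellTiter-Glo luminescence after 72 h at 37 degrees C. Compounds were tested in quantitative HTS format across a concentration range, with curves fitted to normalized data.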
DT40 TDP1 no CPT: qHTS for Inhibitors of human tyrosyl-DNA phosphodiesterase 1 (TDP1): qHTS in cells in absence of CPT; DT40 Tdp1-/- hTDP1 cells, no CPT, ATP luminescence, 48 h; Potency, µM (highest dose often 46.2 µM), for the others: at the highest dose activity change, negative = growth inhibition, actives largely listed as inhibitors; 420,000 tested, 15% active; AID 686978, 2013; note: nearly all actives have a fitted effect of over 55% in size
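Camptothecin absent (DMSO only). Human TDP1-complemented DT40 knockout cells, 400 cells/well, 37 °C for minimum 48 hr; ATP measured via CellTiter-Glo, 30 min dark incubation, luminescence.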
Active calls of the source: *; i = inactive; ? = inconclusive; / = not tested or not shown; ! = not confirmed by another sample. Hits are enriched below; roughly 19% of the tested compounds scored in any of these assays. Calls come from the whole dose curve; as a rule, active = well fitted curve in the direction sought with a large enough effect; inconclusive = small, poorly fitted or top-dose-only effect, or another doubt; inactive = no such curve, though single readings can be large; an effect the other way counts as inactive or inconclusive. Unless noted, % is set by controls: 0 for no effect and ±100 for the full control effect; potency is the fitted concentration of half-maximal effect.

SMILES	HT1080 IDH1KD tx	KB-3-1 tox	HT1080-NT tox	DT40 TDP1 CPT	KB-V1 MDR tox	DT40 TDP1 no CPT
COCC(=O)N1CCC2(CCN(Cc3ccncc3)CC2)CC1	/	/	/	21.7%	/	3.1%
O=C(Nc1ccccc1C(=O)O)c1cccc(F)c1	17.5%	i	11.7%	-2.6%	i	-5.7%
COc1cccc(CN2CC(C(=O)NCCN3CCOCC3)CCC2=O)c1 (stereo unspecified)	10.9%	i	4.5%	4.4%	i	24.2%
CCOc1cc(N2CCOCC2)c(OCC)cc1NC(=O)c1cc(S(=O)(=O)N2CCOCC2)ccc1C	5.6%	i	6.0%	?	i	?
O=C(Nc1ccc(Br)cc1F)C(NS(=O)(=O)c1cccc2nsnc12)c1ccccc1 (stereo unspecified)	/	i	/	-8.8%	i	-7.8%
CCc1nc2ccccc2nc1N1CCN(S(=O)(=O)c2ccccc2)CC1	2.9%	i	-5.7%	?	?	16.4µM*
CCC(c1nnnn1-c1ccc2c(c1)OCCO2)N1CCN(c2ccccc2OC)CC1 (stereo unspecified)	?	?	-5.5%	?	7.31µM*	?
C(=C\c1cccs1)/c1ccccn1	/	?	/	0.2%	i	0.5%
COc1ccc(/C=N/n2cnc3c([nH]c4ccc(F)cc43)c2=O)cc1CN1CCCC1	-1.4%	?	0.2%	5.17µM*	?	3.26µM*
CC(C)(C)c1ccccc1NC(=O)c1cc(-c2ccncc2)nc2ccccc12	-12.2%	?	-18.7%	?	i	?
O=c1cc(CN2CCOCC2)c2ccccc2o1	10.0%	i	6.1%	-12.3%	i	-0.5%
CN1C(=O)N(C)c2cccc3cccc1c23	12.4%	i	15.7%	3.2%	i	25.2%
CCN1CCN(C(=O)c2ccc3c(c2)N(Cc2ccccc2F)C(=O)c2ccccc2S3=O)CC1 (stereo unspecified)	/	i	/	-2.4%	i	?
CC1(c2ccc([N+](=O)[O-])cc2)Nc2ccccc2S1 (stereo unspecified)	20.6µM*	i	?	?	i	-0.2%
Cc1ccc(-n2nc(C(=O)Nc3ccc(F)cc3Cl)c(=O)n(C)c2=O)cc1	/	i	/	-1.2%	i	-12.4%
Cc1cccc(C)c1NC(=O)c1cccc2c1-c1ccccc1C2=O	10.5%	i	-1.8%	?	i	?
COc1ccc(C)cc1NC(=O)C1CCN(S(=O)(=O)c2ccc3[nH]c4c(c3c2)CCCCC4)CC1	/	i	/	-24.7%	i	?
COc1ccc(OC)c(NC(=O)C2(C)CCN2Cc2ccsc2)c1 (stereo unspecified)	12.4%	i	13.6%	16.4µM*	i	11.6µM*
CC(=O)c1c(N2CCN(Cc3ccccc3)CC2)nc(=S)n(Cc2ccccc2)c1C	-1.7%	?	-3.3%	16.4µM*	2.91µM*	16.4µM*
Cc1nn(Cc2ccccc2Cl)c(C)c1C(=O)NCC(c1cccs1)N1CCOCC1 (stereo unspecified)	-0.3%	i	-1.6%	-19.4%	i	-20.6%
CCN(c1ccccc1)S(=O)(=O)c1ccc(F)cc1C	9.1%	i	8.7%	-25.9%	i	?
Cc1ccc(N)cc1O	-27.6%	?	2.8%	7.7µM*!	i	6.86µM*!
COc1ccc(OC)c(NC(=O)C2(C)CCN2Cc2ccccc2OC(F)F)c1 (stereo unspecified)	-15.2%	i	?	?	i	16.4µM*
COc1ccc(OC)c(C2NC(=O)NC(C)=C2C(=O)Nc2cc(C)cc(C)c2)c1 (stereo unspecified)	/	i	/	-2.8%	?	-11.2%
COc1ccccc1CNCc1cc(Br)ccc1OC	?	i	-26.7%	?	?	16.4µM*
SMILES	HT1080 IDH1KD tx	KB-3-1 tox	HT1080-NT tox	DT40 TDP1 CPT	KB-V1 MDR tox	DT40 TDP1 no CPT
N#CNC(=Nc1ccccc1)SCc1ccc(C(=O)O)cc1	-3.6%	i	18.0%	6.2%	i	-23.2%
O=C1[C@@H]2C(Cc3ccc(O)cc3)NC3(C(=O)Nc4ccc(F)cc43)[C@@H]2C(=O)N1c1ccccc1 (stereo partly specified)	-6.3%	i	-12.6%	-15.1%	i	-22.0%
CCc1nc(SC)ncc1C(=O)N1CCN(c2cc(C)ccc2C)CC1	/	i	/	-24.6%	i	14.6µM*
O=C(CCc1nc2ccccc2c(=O)[nH]1)N1CCN(S(=O)(=O)c2ccccc2Br)CC1	-21.4%	?	-3.3%	20.6µM*	i	?
Cc1ccc(-c2cnc(NCc3c(F)cccc3Cl)n2C)cc1	/	i	/	14.6µM*	i	23.1µM*
CC1CCN(c2nc3ccc(C(=O)NCCCN4CCCCC4)cc3s2)CC1	?	i	?	?	i	23.1µM*
CCOC(=O)c1ccc(NC(=S)N(CCCN2CCCC(C)C2)Cc2cccs2)cc1 (stereo unspecified)	-5.1%	i	0.1%	?	i	25.9µM*
CCc1ccccc1NC(=O)c1sc(-n2nc(C)c(Cc3ccc4c(c3)OCO4)c2C)nc1C	/	i	/	?	i	18.4µM*
O=C(NCCc1nnc2n1CCN(Cc1ccc(F)cc1)CC2)c1ccc(F)cc1	/	/	/	9.7%	/	-5.2%
C(=C\c1ccccc1)/CN1CCN(C(c2cccs2)c2nnnn2C2CCCC2)CC1 (stereo unspecified)	?	?	?	?	i	?
CC(C)(C)OC(=O)N[C@@H](Cc1ccccc1)c1nnc(S(=O)(=O)Cc2cccc(F)c2)o1	23.1µM*	18.4µM*	?	1.3µM*	18.4µM*	1.3µM*
CCN(CC)CCN(Cc1cc2cc(C)cc(C)c2[nH]c1=O)C(=S)NCc1ccco1	-26.1%	i	-24.7%	25.9µM*	?	23.1µM*
CCCCN(CCCC)C1=Nc2ccccc2N/C1=C(/C#N)C(=O)OCC	-6.2%	i	4.1%	20.6µM*	i	20.6µM*

High-throughput results: PubChem BioAssay, National Center for Advancing Translational Sciences (NCATS)
